ChEMBL document CHEMBL3988442, “University of Dundee, Small-Polar-MMV Screening Library” (2021)
About 13,000 (27%) of roughly 48,000 compounds showed an effect of 50% or more. This is one part of the list.

The compounds below were run on Wolbachia pipientis (assay: Anti-Wolbachia Cell-Based Screen). Conditions: 5 µM.
Format: functional
Parameters: scale not given: in the data most compounds retested in dose-response had high values

| SMILES | Percent Effect |
| --- | --- |
| CCCc1nc(C)c(C(=O)NCC2CCN(C3CC3)C2)s1 (stereo unspecified) | 9.564% |
| OC1(CNc2cc(C(F)(F)F)nc3ccccc23)CCOCC1 | 28.2% |
| CC(=O)N1[C@H](Cn2cncn2)C[C@@H]2CN(c3ncccn3)CC[C@@H]21 | -1.924% |
| Cc1cc(CN2CCCC2Cn2cncn2)no1 (stereo unspecified) | 1.75% |
| COCC(=O)N1CCC(=O)N(C2CCCC2)Cc2ccccc21 | 125.1% |
| Cc1noc(C)c1CNC(=O)c1ccc(NC2CC2)nc1 | 4.161% |
| CC(C)(O)CN1CCN(C(=O)c2sccc2C2CC2)CC1 | -8.363% |
| Nc1ncncc1-c1noc([C@@H]2CCCN2CC2CC2)n1 | -1.832% |
| O=C(CC1CCCC1)N1CCOC(c2nc(-c3ncccn3)no2)C1 (stereo unspecified) | 86.32% |
| Cn1c(=O)c2cc(C(=O)NCCc3ccccc3)ccc2n(C)c1=O | 97.39% |
| CCc1nn(C)c(Cl)c1CN1CCC2(C1)CN(C)C(=O)O2 (stereo unspecified) | 121.6% |
| Cl.Cl.c1c(CN2CCCC2)nc2n1CCNC2 | 4.335% |
| Cc1ccc2cc(CN(C)Cc3ccncn3)c(=O)[nH]c2c1 | -11.97% |
| COc1ncnc2c1CCN(C(=O)Cc1cccc(F)c1)CC2 | 3.249% |
| CCOC(=O)C1CCN(Cc2csc(C(C)(C)C)n2)CC1 | -1.919% |
| CC(C)(C)N1CC(C(=O)NCc2noc(Cc3ccccc3)n2)CC1=O (stereo unspecified) | -0.1463% |
| CC(NC(=O)c1cc2n(n1)CCCN(C(C)C)C2)c1cn2ccsc2n1 (stereo unspecified) | 13.56% |
| CNC(=O)c1cnc2n1CCN(Cc1cccnc1)C2.O=C(O)C(F)(F)F.O=C(O)C(F)(F)F.O=C(O)C(F)(F)F | 0.3449% |
| CN(Cc1ccc(Cl)s1)C(=O)c1cccc(OCC(N)=O)c1 | -4.963% |
| Cc1nc(C(=O)N2C[C@@H]3COC[C@]3(COCc3cccnc3)C2)cs1 | -15.42% |
| O=C(O)C(F)(F)F.c1ccc(CN2CCOC3(COCCN(c4ncccn4)C3)C2)nc1 (stereo unspecified) | -5.957% |
| CO[C@@H]1CC[C@@H](N(C)C(=O)COc2ccc(F)cc2)[C@H]1O | -1.969% |
| C[C@@H](CO)Nc1nccc(-c2cnc3sc(Cl)cn3c2=O)n1 | 101.5% |
| Cc1ccc(F)c(C(=O)NC2CCC(N3C(=O)CCC3=O)CC2)c1 (stereo unspecified) | -6.109% |
| CC1CCC(N2CCC(NS(=O)(=O)CCOC(C)C)CC2)CC1 (stereo unspecified) | -12.56% |
| Cc1cc(F)c(S(=O)(=O)NCCCN2CCC(O)CC2)cc1F | 7.324% |

| SMILES | Percent Effect |
| --- | --- |
| CCCn1cnnc1CNC(=O)C1COc2cc(OC)ccc2C1 (stereo unspecified) | -15.52% |
| CCN(Cc1noc(C2CC2)n1)Cc1ccc(C#N)cc1F | -1.413% |
| CN(C)C(=O)c1cccc(Nc2cnn(C)c2)c1 | -3.903% |
| Cc1noc(COCC(=O)Nc2cc(C)c(Br)cn2)n1 | -3.051% |
| Cc1noc(C)c1C(=O)N1CCC2(CC1)CC(Oc1ccccc1)CO2 (stereo unspecified) | -6.513% |
| O=C1O[C@@H]2CN(S(=O)(=O)N3CCCC3)C[C@@H]2N1CCc1cccc(Cl)c1 | 9.806% |
| Cc1cc(F)ccc1N1CCC(N2C[C@@H](C)[C@@](C)(O)C2)CC1 | -24.61% |
| CCCNC(=O)NCc1nc(C)c(C)o1 | -5.382% |
| Cc1cc(C)n(CC2CCCCN2C(=O)c2ccc3nncn3c2)n1 (stereo unspecified) | 3.82% |
| CCn1nc(C)cc1C(=O)N1C[C@@H]2C[C@@H](c3nnc(C)[nH]3)O[C@@H]2C1 | 102% |
| c1cnnc(N2CCCC(NCc3ccc(-n4ccnc4)cc3)C2)c1 (stereo unspecified) | 2.731% |
| COc1ccc(CN2CCNC(=O)CC2)cc1SC(F)(F)F | -6.808% |
| CC(C)c1cc(NC(CCO)c2ccccc2)n2nccc2n1 (stereo unspecified) | 9.375% |
| CCCC(=O)NC(C(=O)OC)c1cc(F)ccc1F (stereo unspecified) | 95.91% |
| CN(C)c1ccc(CNc2cncc(-n3cccn3)n2)cc1 | 6.951% |
| CCN(Cc1nc2c(cnn2C)c(=O)[nH]1)c1cc(C)ccc1C | -12.64% |
| O=C(O)c1ccc(C2CCCN(C(=O)c3ccc[nH]3)C2)cc1 (stereo unspecified) | 96.47% |
| CCN1CCOC(CNCc2ccccc2OCC(=O)N(C)C)C1 (stereo unspecified) | -2.531% |
| CNC(=O)CSc1nc2c(cnn2Cc2ccc(F)cc2)c(=O)[nH]1 | -13.84% |
| c1csc(N2CCN(Cc3cc4n(n3)CCNC4)CC2)n1 | -2.451% |
| CCCn1cnnc1CNC(=O)CC1C(=O)NCCN1CC(C)(C)C (stereo unspecified) | 2.919% |
| COc1cccn(C(C)C(=O)NC2CCCC2)c1=O (stereo unspecified) | 10.4% |
| CCCn1ccnc1SCC(=O)NC(Cc1ccccc1)C(C)=O (stereo unspecified) | 22.6% |
| CCS(=O)(=O)NCC1OCCc2cn(CCOC)nc21 (stereo unspecified) | -0.9126% |
| COCCN(C(=O)c1ccsc1)c1ccc(C#N)cc1 | -12.97% |
| Cc1ccc(NC(=O)Cc2c(C)nc3c(c2C)c(=O)[nH]n3C)cc1F | -4.371% |

| SMILES | Percent Effect |
| --- | --- |
| O=S1(=O)COCCN1CCOc1ccc(F)cc1 | -2.392% |
| CC(C)OCCCNC(=O)CSc1nnc(OC(C)C)s1 | -7.044% |
| Fc1ccc(C(CNc2ccncn2)N2CCCC2)cc1 (stereo unspecified) | 85.77% |
| CCOCCn1nnc(C2(NC(=O)c3ccccc3)CCCC2)n1 | -1.903% |
| Cc1nc(C(=O)NCc2ccc(N3CCNC(=O)C3)c(F)c2)cs1 | -8.487% |
| COCC(=O)N1CCC2(COCc3cnc(-c4ccccc4)nc32)C1 (stereo unspecified) | -5.335% |
| Cc1cccnc1NC(=O)C1CCN(C(C)C(=O)NC(C)(C)C)CC1 (stereo unspecified) | -8.313% |
| CC(C)c1ccc(-n2cc(O)c(C(=O)N3CCC(C(N)=O)CC3)n2)cc1 | -5.795% |
| Cc1nc(C)n(CC2CCCN2CC(=O)Nc2cc(C)on2)n1 (stereo unspecified) | 98.7% |
| COCCN(Cc1ccc(F)cc1Cl)C(=O)c1ccccn1 | -0.554% |
| CCn1[nH]c(C)c2c(C(F)(F)C(F)(F)F)cc(=O)nc1-2 | -26.97% |
| CCN1CC(c2ccccc2)CC2(CCN(Cc3ncc[nH]3)CC2)C1 (stereo unspecified) | -4.226% |
| COc1ccc(-n2cccn2)c(CN2CCOCC(CN(C)C)C2)c1 (stereo unspecified) | -24.66% |
| COCCN1CCC(CNC(=O)Nc2ccc(F)c(Cl)c2)C1 (stereo unspecified) | -3.47% |
| CC1CCN(CCNC(=O)C2CCN(C(=O)NC(C)C)CC2)CC1 | 10.9% |
| Cc1cc(C2CCCN(CCc3ccccn3)C2)n[nH]1 (stereo unspecified) | -3.98% |
| CN(CCC(O)c1ccccc1)Cc1nc(-c2ccccc2)no1 (stereo unspecified) | 118.9% |
| CCOc1ccc(CN2C(=O)CC(C)(C)C2=O)nc1 | -21.77% |
| CC(=O)N1CCCC(Cc2nccn2C)C1 (stereo unspecified) | 104.6% |
| CN1CCN(Cc2c(Cl)ccc(O)c2Cl)CC1C(=O)O (stereo unspecified) | 96.73% |
| Cc1cc(NC(=O)CNC(C)(C)c2ccc3c(c2)OCO3)on1 | 4.007% |
| CN(CCn1nc2ccccn2c1=O)CC(=O)N(C)C1CCCCC1 | 82.2% |
| Cc1cc(F)ccc1OC1(C(=O)O)CCN(Cc2c[nH]cn2)CC1 | -1.435% |
| Cc1nc(COC[C@H]2CC[C@H]3[C@H](CCN3C(N)=O)O2)cs1 | -9.234% |
| CCOc1nc2cnccc2n(CC(=O)Nc2ccccc2OC)c1=O | 90.9% |
| CSCCC(=O)N1C[C@@H](C)[C@](O)(C(C)C)C1 | 109.4% |

| SMILES | Percent Effect |
| --- | --- |
| O=C(OCc1cc(=O)n2cc(Br)ccc2n1)c1ccc2c(c1)OCO2 | 110.5% |
| CS(=O)(=O)N1CCC[C@H]1c1ncnn1-c1ccc2c(c1)OCO2 | 23.33% |
| CC(C)OCCCNC(=O)CN(c1ccc(F)c(F)c1)S(C)(=O)=O | 109.3% |
| O=C(CCC(=O)N1CCC(Oc2ncccc2Br)CC1)c1ccccc1 | -8.42% |
| CC(C)c1noc(C(C)N2CCN(Cc3noc(C(C)(C)C)n3)CC2)n1 (stereo unspecified) | 117.7% |
| CC(C)c1nc(C2CCCN(c3ncccn3)C2)no1 (stereo unspecified) | 10.51% |
| Cc1ccc(NC2CCN(C(=O)C(C)n3cncn3)CC2)nn1 (stereo unspecified) | 101.5% |
| Cc1cc(Cl)ccc1-n1ncc(C(=O)NCC2COC(C)(C)O2)c1N (stereo unspecified) | 154.2% |
| Cc1nc2cc(=O)[nH]n2c(C)c1CNC(=O)C(C)Cc1ccccc1 (stereo unspecified) | -3.98% |
| CC(=O)N1CCn2c(COCc3csc(C)n3)cnc2C1C (stereo unspecified) | 17.55% |
| CC(C)N1CC(C(=O)NCc2ccnc(-n3cccn3)c2)CC1=O (stereo unspecified) | -4.025% |
| O=C(O)C(F)(F)F.O=C(c1cocn1)N1CC[C@H]2OCC[C@@]2(COc2ncccc2F)C1 | 4.073% |
| O=C(CCCn1cnc2ccccc2c1=O)Nc1nc[nH]n1 | 118.2% |
| CCC(=O)Nc1ccc2c(ccn2CCOC)c1 | 8.893% |
| CC(C)c1ccc(/C=C/CC(=O)NC2CCN(C(N)=O)C2)cc1 (stereo unspecified) | -19.1% |
| N#Cc1cccc(NC(=O)N[C@H](CO)c2ccccc2)c1 | -16.24% |
| CC(C)(NC(=O)c1scnc1Cl)c1ccccc1 | -10.08% |
| COc1cccc(CCC(=O)N2CCC[C@@H](N)[C@@H]2c2ccccc2F)c1.Cl | 156.6% |
| O=C(O)CC(O)(CC(=O)O)C(=O)O.c1ccc([C@@H]2CN(Cc3ccncc3)C[C@H]2c2cc[nH]n2)cc1 | 114% |
| CO[C@H]1CN(Cc2nc3ccccc3n2C)CC[C@@]12CCCO2 | 137.2% |
| Cn1cc(-c2cc(-c3cnn(C)c3)n(CC(=O)NC3CC3)n2)cn1 | 98.73% |
| Cc1ncsc1C(=O)N1CCC(c2ccc3c(NC(C)C)n[nH]c3n2)C1 (stereo unspecified) | 170.9% |
| O=C(CN1CSCC1=O)NCC1CCN(c2ccccc2)C1 (stereo unspecified) | -5.821% |
